About 83,000 compounds went through this panel and 20% of them were active in at least one assay; those are over-represented in the sample as a whole.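 Results are percent growth after 48 hours of single-concentration exposure. 100 means growth as in untreated cells, lower positive values show inhibition; negative values down to -100 show cell death.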 Active and inactive are the calls of the source. Rule for the calls: active = growth percent below 10; inactive = the rest.
Assays:
Assay in all cases: NCI-60 one-dose screen, 48 h (100 = growth as untreated, 0 = no growth, -100 = all killed)
SR leukemia = conditions: 10 µM unless noted
OVCAR-8 ovarian = conditions: 10 µM unless noted
OVCAR-5 ovarian = conditions: 10 µM unless noted
OVCAR-4 ovarian = conditions: 10 µM
SK-OV-3 ovarian = conditions: 10 µM unless noted
IGROV1 ovarian = conditions: 10 µM unless noted
OVCAR-3 ovarian = conditions: 10 µM unless noted
HS 578T breast = conditions: 10 µM unless noted
NCI/ADR-RES ovarian = conditions: 10 µM unless noted
T-47D breast = conditions: 10 µM unless noted
BT-549 breast = conditions: 10 µM unless noted
SW-620 colon = conditions: 10 µM unless noted
MCF7 breast = conditions: 10 µM unless noted
HCT-116 colon = conditions: 10 µM unless noted
HCC-2998 colon = conditions: 10 µM unless noted
KM12 colon = conditions: 10 µM unless noted
MDA-MB-435 melanoma = conditions: 10 µM unless noted

Measured: growth

C=CCCCCOc1ccccc1-c1cnc(OCCCCC=C)n1C
inactive: SR leukemia 30.7% | OVCAR-8 ovarian 83.9% | OVCAR-5 ovarian 95.2% | OVCAR-4 ovarian 97.9% | SK-OV-3 ovarian 75% | IGROV1 ovarian 62.9% | OVCAR-3 ovarian 51.3% | HS 578T breast 66.4% | NCI/ADR-RES ovarian 30.4% | T-47D breast 61.9% | BT-549 breast 96.8% | SW-620 colon 30.8% | MCF7 breast 42.2% | HCT-116 colon 61% | HCC-2998 colon 61.1% | KM12 colon 38.4%

C[C@]12CCc3nc(Nc4ccccc4)sc3C1=CC[C@@H]1[C@@H]2CC[C@]2(C)/C(=N/NC(N)=S)CC[C@@H]12
active: OVCAR-3 ovarian -21.2% | T-47D breast 9.46% | HCT-116 colon -46.2%
inactive: SR leukemia 13.1% | OVCAR-8 ovarian 56.9% | OVCAR-5 ovarian 91.5% | OVCAR-4 ovarian 35.9% | IGROV1 ovarian 69.1% | HS 578T breast 55.9% | NCI/ADR-RES ovarian 53.6% | BT-549 breast 35.4% | MDA-MB-435 melanoma 30.8% | SW-620 colon 18.2% | MCF7 breast 24.3% | HCC-2998 colon 84.9% | KM12 colon 33.5%

C#CCNC(=O)CC[C@@H](C)[C@H]1CC[C@H]2[C@@H]3CC[C@@H]4CC(=O)CC[C@]4(C)[C@H]3CC[C@]12C
inactive: SR leukemia 24.9% [100 µM] | SK-OV-3 ovarian 11.3% [100 µM]
active: OVCAR-8 ovarian -21.7% [100 µM] | OVCAR-5 ovarian -45.4% [100 µM] | IGROV1 ovarian -64% [100 µM] | OVCAR-3 ovarian -72.6% [100 µM] | HS 578T breast -28.3% [100 µM] | NCI/ADR-RES ovarian -28.7% [100 µM] | T-47D breast 4.15% [100 µM] | BT-549 breast -60% [100 µM] | MDA-MB-435 melanoma -39.7% [100 µM] | SW-620 colon -58.2% [100 µM] | MCF7 breast -6.31% [100 µM] | HCT-116 colon -1.19% [100 µM] | HCC-2998 colon 0.203% [100 µM] | KM12 colon -26.6% [100 µM]

NC(=O)CC1C=CCC1 (stereo not given)
inactive: SR leukemia 106% | OVCAR-8 ovarian 84.7% | OVCAR-5 ovarian 96.7% | SK-OV-3 ovarian 105% | IGROV1 ovarian 107% | OVCAR-3 ovarian 111% | HS 578T breast 110% | NCI/ADR-RES ovarian 109% | T-47D breast 106% | BT-549 breast 90.1% | MDA-MB-435 melanoma 102% | SW-620 colon 97.3% | HCT-116 colon 105% | HCC-2998 colon 101% | KM12 colon 102%

C=C(C)[C@@H]1CC[C@]2(C)[C@H](CC[C@@H]3[C@@H]([C@@](C)(O)CCC=C(C)C)CC[C@]32C)[C@@]1(C)CCC(=O)N1CCN(C)CC1
active: SR leukemia 7.02% [100 µM] | OVCAR-8 ovarian -65.6% [100 µM] | OVCAR-5 ovarian -93.3% [100 µM] | IGROV1 ovarian -82.5% [100 µM] | OVCAR-3 ovarian -85.9% [100 µM] | HS 578T breast -41.5% [100 µM] | NCI/ADR-RES ovarian -87% [100 µM] | T-47D breast -42.9% [100 µM] | MDA-MB-435 melanoma -82.6% [100 µM] | SW-620 colon -75% [100 µM] | MCF7 breast -65.9% [100 µM] | HCT-116 colon -85.7% [100 µM] | HCC-2998 colon -91.9% [100 µM] | KM12 colon -83% [100 µM]

CCn1cc(-c2[nH]c(=S)ncc2-c2ccc(Cl)cc2)c(-c2ccc(Br)cc2)n1
inactive: SR leukemia 93.1% | OVCAR-8 ovarian 86.9% | OVCAR-5 ovarian 90.5% | OVCAR-4 ovarian 94.2% | IGROV1 ovarian 81.5% | OVCAR-3 ovarian 97.4% | HS 578T breast 108% | NCI/ADR-RES ovarian 82.5% | T-47D breast 59.3% | BT-549 breast 91.2% | MDA-MB-435 melanoma 85% | SW-620 colon 103% | MCF7 breast 84.8% | HCT-116 colon 72.6% | HCC-2998 colon 99.5% | KM12 colon 94%

O=C(Nc1cccc2cccnc12)c1cc(C(=O)c2ccc(Cl)cc2)n2ccc(-c3ccncc3)cc12
inactive: SR leukemia 125% | OVCAR-8 ovarian 97.8% | OVCAR-5 ovarian 98.9% | SK-OV-3 ovarian 92.1% | IGROV1 ovarian 89.1% | OVCAR-3 ovarian 111% | HS 578T breast 89.6% | NCI/ADR-RES ovarian 105% | T-47D breast 95.7% | BT-549 breast 93.9% | MDA-MB-435 melanoma 97.6% | SW-620 colon 90.6% | MCF7 breast 98.3% | HCT-116 colon 101% | HCC-2998 colon 113% | KM12 colon 108%

COc1ccc(-c2nc3ccccn3c2/C=C/C(=O)c2cc(OC)c(OC)c(OC)c2)cc1OC
active: OVCAR-3 ovarian 9.08% | HS 578T breast 6.05% | NCI/ADR-RES ovarian -4.39% | T-47D breast 2.52% | BT-549 breast -0.101% | MCF7 breast 4.01% | KM12 colon 3.9%
inactive: SR leukemia 27% | OVCAR-8 ovarian 14.1% | OVCAR-5 ovarian 24.5% | OVCAR-4 ovarian 17.8% | MDA-MB-435 melanoma 20.3% | SW-620 colon 14.6% | HCT-116 colon 10.3% | HCC-2998 colon 16.4%

CC(C)=CCC[C@](C)(O)[C@H]1CC[C@]2(C)[C@@H]1CC[C@@H]1[C@@]3(C)CC[C@H](OC(=O)CCC(=O)O)C(C)(C)[C@@H]3CC[C@]12C
active: OVCAR-3 ovarian -32.1% [100 µM] | MDA-MB-435 melanoma 6.66% [100 µM] | HCT-116 colon 9.66% [100 µM] | KM12 colon -19% [100 µM]
inactive: SR leukemia 29% [100 µM] | OVCAR-8 ovarian 24.7% [100 µM] | OVCAR-5 ovarian 41.7% [100 µM] | SK-OV-3 ovarian 42.4% [100 µM] | IGROV1 ovarian 15.3% [100 µM] | HS 578T breast 41.2% [100 µM] | NCI/ADR-RES ovarian 29.9% [100 µM] | T-47D breast 25.7% [100 µM] | BT-549 breast 25.5% [100 µM] | SW-620 colon 12.1% [100 µM] | MCF7 breast 15.8% [100 µM] | HCC-2998 colon 20.5% [100 µM]
